Assay outcomes: PubChem BioAssay, several laboratories
Sampled rows, rich in hits. Any-hit rate of the full collection: about 3.7%.
Anthrax LF inh2 – blocks Bacillus anthracis lethal factor protease; P15917; inhibition, % at 10 µM; multiplex microsphere protease cleavage assay, LF; hit rate 0.12% among 360,000; also: plate controls were buffer without enzyme for full effect and enzyme alone for no effect
BoNT-A LC inh2 – BoNT A light chain protease inhibition; multiplex microsphere protease substrate cleavage, flow cytometry; inhibition, % at 10 µM; hit rate 0.17% among 360,000; AID 588499; also: plate controls were buffer without enzyme for full effect and enzyme alone for no effect
BoNT F protease – BoNT F light chain protease inhibition; Multiplex microsphere protease cleavage assay, flow cytometry; inhibition, % at 10 µM; hit rate 0.22% among 360,000; AID 588497; in the data active = inhibition above about 35%, passing the limit was not always enough; inconclusive = no clear call, values can overlap the other calls; also: plate controls were buffer without enzyme for full effect and enzyme alone for no effect
MazF activator – increases E. coli MazEF RNase cleavage of RNA | activation, % at 20 µM | FAM/BHQ RNA-DNA oligo cleavage fluorescence, 5 h | hit rate 0.32% among 350,000; in the data active = activation above about 50%
Target sequence (P0AE70 whole entry, looked up): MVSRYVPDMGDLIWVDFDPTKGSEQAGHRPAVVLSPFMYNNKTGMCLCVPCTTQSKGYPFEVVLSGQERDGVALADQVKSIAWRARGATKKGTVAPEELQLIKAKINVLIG
Autofluor counter – flagged as autofluorescent in microsphere protease counterscreen; compound autofluorescence counterscreen, microsphere flow cytometry; active compounds read high; fluorescence intensity (test concentration not listed); hit rate 3.1% among 360,000; in the data active = fluorescence intensity above about 16000; inconclusive = no clear call, values can overlap the other calls
Numbers without * were called inactive; ? = inconclusive; / = not tested or not shown. Rule as the data show it, unless noted: active = inhibition above about 30%; inconclusive = no clear call, values can overlap the other calls; inactive = below that.

SMILES	Anthrax LF inh2	BoNT-A LC inh2	BoNT F protease	MazF activator	Autofluor counter
CCNC(=S)N/N=C/c1ccc(OCC(=O)Nc2ccc(OC)cc2)c(OC)c1	0	2	12	12	10126
Cc1ccc(C(=O)N/C(N)=N/c2nc3ccccc3o2)cc1	7	1	5	15	2362
CCSc1nc2sc3c(c2c(=O)n1-c1ccccc1)CCN(C(C)C)C3	4	57*	46*	3	6785
CN(CC(=O)Nc1ccc(F)cc1)S(=O)(=O)c1ccc2c(c1)c(=O)n(C)c(=O)n2C	-2	1	5	1	5665
C=CC[C@@H](CC(=O)N(CCO)Cc1ccccc1)C(=O)NCCOC(=O)[C@H](CC=C)CC(=O)OC(C)(C)C	-4	0	-11	-1	3906
COCC(=O)Nc1nc2n(n1)C(c1ccccc1)CC(c1ccc(OC)cc1)N2 (stereo not given)	1	0	2	6	11249
Cc1ccc(S(=O)(=O)Nc2ccccc2C(N)=O)cc1	-1	-2	-12	8	17497*
O=C(NCc1ccc(Cl)cc1Cl)c1ccccn1	0	-3	-3	1	24310*
CCOCCCn1c(SCC(=O)Nc2ccc(NC(C)=O)cc2)nc2ccccc2c1=O	-15	-2	-11	11	3932
O=C(Nc1ccccc1NC(=O)c1ccco1)c1ccco1	-2	0	1	5	22408*
COc1cccc(N2CCN(C(=S)NCc3ccco3)CC2)c1	-6	-1	-4	-3	16347*
COc1ccc(CN(CC2CCCO2)S(=O)(=O)c2ccc(C(=O)O)cc2)cc1OC (stereo not given)	0	-1	-2	3	23567*
COc1ccc(N2C(=O)CSC2c2ccc3c(c2)OCO3)cc1 (stereo not given)	2	-1	-2	7	16403*
O=C(O)CCCCCN1C(=O)CSC1=S	-4	0	-5	2	4102
CCOC(=O)N1CCN(C(=O)c2ccc(CS(=O)(=O)c3c(Cl)cccc3Cl)o2)CC1	-13	-1	-6	5	4242
COc1ccccc1OC(C)C(=O)N1CCN(Cc2ccc3c(c2)OCO3)CC1 (stereo not given)	-2	-2	-6	-1	4733
COCCCn1c(=S)[nH]c2ccc(N3CCOCC3)cc2c1=O	0	6	7	2	18662*
CC(=O)C(N=Nc1ccccc1)(Sc1nnc(-c2ccccc2)n1-c1ccccc1)C(C)=O	1	-2	-3	-1	22141*
COc1ccc(C(=O)c2oc3ccccc3c2N)cc1	-2	-4	-8	5	20810*
Cn1c(SCC(=O)N/N=C/C=C/c2ccccc2[N+](=O)[O-])nc2ccccc21	-1	-1	-3	12	2441
COc1ccc(C2=Nn3c(nnc3-c3ccccc3OC)SC2)cc1OC	/	/	/	3	/
CCCOc1ccc(Cn2cnc3ccccc32)cc1	0	1	-2	-4	16239*
CC(C)(C)c1ccc(C(=O)NC(Cc2ccccc2)C(=O)O)cc1 (stereo not given)	-2	-1	-2	/	22268*
CC(C)(c1ccccc1)c1ccc(OCC(O)CNC2CCN(Cc3ccccc3)CC2)cc1 (stereo not given)	-4	1	-17	-20	4322
CS(=O)(=O)c1ccc(-c2nnc(NC(=O)c3cccc(N4C(=O)CCC4=O)c3)o2)cc1	-3	0	3	8	5342
SMILES	Anthrax LF inh2	BoNT-A LC inh2	BoNT F protease	MazF activator	Autofluor counter
CC1(C)CC(=O)C=C(Nc2cc(-c3ccccc3)[nH]n2)C1	-1	4	6	1	21249*
COc1ccc(NC(=O)c2ccccc2NC(=O)c2ccccc2)cc1	-1	0	4	0	3668
CC(=O)c1cccc(NC(=O)c2onc(C)c2Cl)c1	2	0	0	7	5061
Cc1ccccc1-n1c(=O)cc(N2CCc3ccccc3C2)[nH]c1=O	-15	8	11	-9	19487*
C#CCN1c2ccccc2Sc2cccnc21	-16	4	?	71*	3828
COc1ccc(/C=N/Nc2cc(C)nc3ccccc23)cc1	1	-3	-9	-19	3524
O=C(Nc1ccccc1C(=O)NCc1ccccc1)c1ccccc1	-3	2	3	0	22302*
O=C(C(=O)N1CCCCCC1)c1c[nH]c2ccccc12	-16	-1	?	-20	3124
CCCc1cc(-c2n[nH]c(C)c2-c2ccc(C(=O)OCC)o2)c(O)cc1O	-9	2	-3	-7	19356*
Cc1cccc(C)c1N1CCN(c2nc(N(C)C)oc(=O)c2C#N)CC1	1	0	2	-2	23077*
c1ccc(Nc2cc(-c3ccccc3)nc3ncnn23)cc1	-4	?	-5	0	16695*
C=CCn1c(CNC(=O)c2cccs2)nnc1SCC(=O)Nc1ccc(C(=O)O)cc1	-5	?	0	8	19549*
Cc1ccc(S(=O)(=O)Cc2ccc(C(=O)NCc3ccc4c(c3)OCO4)o2)cc1	-2	?	2	-7	22168*
CC(C)CN1C(=O)c2ccc(NC(=O)Cc3ccccc3)cc2C1=O	-2	0	4	15	4307
O=c1[nH]cnc2c1N=C(c1cccc([N+](=O)[O-])c1)CC(c1ccccc1)N2 (stereo not given)	-5	0	-2	8	3334
O=[N+]([O-])c1ccc(N2CCCCC2)c2ncccc12	-4	3	-2	-12	4631
C[C@@H]1CN([C@H](C)CO)C(=O)CCCn2nncc2CO[C@H]1CN(C)C(=O)Cc1ccccc1	-4	-1	0	7	3935
O=C(Nc1cccc(C(F)(F)F)c1)N1CCN(C(=O)Nc2cccc(C(F)(F)F)c2)CC1	0	-2	-3	-1	22460*
NS(=O)(=O)c1ccc(NC(=O)NC2CCCCC2)cc1	-3	0	-5	5	2005
CCCCNC(=O)CNC(=O)c1cccs1	-3	-1	-7	-7	11602
Cc1cc(C)nc(NC(=O)CSc2nc3ccccc3s2)n1	1	?	5	8	15488
O=C(Cc1cccs1)N1CCN(c2nc(-c3ccc(Cl)cc3)cs2)CC1	-4	?	-2	2	21233*
CCOC(=O)CSc1nc2cc(C(=O)N3CCC(C(N)=O)CC3)ccc2c(=O)n1-c1ccccc1	2	5	4	-2	21305*
O=C(Nc1ccc(Nc2ccccc2)cc1)C(Cl)(Cl)Cl	-3	-1	-11	-2	2693
Cc1cc(NC(=O)c2c(F)cccc2F)n(-c2nc3ccccc3[nH]2)n1	-3	-3	-5	-3	16824*
SMILES	Anthrax LF inh2	BoNT-A LC inh2	BoNT F protease	MazF activator	Autofluor counter
CCOC(=O)N1CCN(C(=O)C2CCC(=O)N2C(C)C)CC1 (stereo not given)	0	4	1	0	22385*
O=[N+]([O-])c1ccc(S(=O)(=O)N(CCCN2CCOCC2)Cc2cccs2)cc1	0	0	3	3	7431
O=C(Nc1cccs1)NC1CCCC1	-1	0	1	6	3254
CC(=O)c1ccc(NC2c3ncccc3C(=O)N2Cc2ccc(F)cc2)cc1 (stereo not given)	1	5	4	-4	21897*
CCOc1cccc(OCCCCN2CCOCC2)c1	1	0	0	-3	2461
COc1ccccc1OC(C)C(=O)O (stereo not given)	0	1	1	8	20529*
